The panel holds about 83,000 compounds, 20% with a hit somewhere; the sample as a whole holds those more often.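 48-hour exposure, single concentration, 96-well plates; percent growth endpoint where 0 means no net growth. Active: below 10.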 Unmarked numbers belong to inactive results. Activity calls are given as the source filed them.
test system: CCRF-CEM leukemia; assay: NCI-60 one-dose screen, 48 h (100 = growth as untreated, 0 = no growth, -100 = all killed); conditions: 10 µM unless noted

Row | SMILES | growth
1 | COc1ccc2c(c1)CC[C@@H]1[C@@H]2CC[C@]2(C)[C@@H](O)C(=O)C[C@@H]12 | 91.8%
2 | C[C@@H]1CN(c2nc3c(cc2F)c(=O)c(C(=O)O)cn3C(C)(C)C)C[C@H](C)N1 | 102%
3 | NS(=O)(=O)c1ccc(-n2ncc3c(NC4CCCCC4)ncnc32)cc1 | 82.3%
4 | CCOC(=O)C1=CCC(n2cc(C)c(=O)[nH]c2=O)O1 (stereo not drawn) | 98.8%
5 | O=CNc1ccc2c(c1)Cc1cc([N+](=O)[O-])ccc1-2 | 20.9%
6 | CC(=O)[C@H]1CC[C@H]2[C@@H]3C[C@H](C)C4=CC(=O)CC[C@]4(C)[C@H]3C(=O)C[C@]12C | 104%
7 | Cc1ccc2nc(SCC(=O)Nc3ccc(-c4nc5ccccc5s4)c(Cl)c3)[nH]c2c1 | 103%
8 | Cc1ccc(C(=O)Cc2ccccc2)c(O)c1 | 112%
9 | ICCC(c1ccccc1)(c1ccccc1)c1ccccc1 | 31.6%
10 | c1ccc(CN=C(NCc2ccccc2)NCc2ccccc2)cc1 | 65.5%
11 | Oc1ccc(/C=N/Nc2nc3ccccc3s2)c(O)c1 | 27.1%
12 | O=C(CC(C(=O)c1ccccc1)N1CCN(Cc2ccccc2)CC1)c1ccccc1 (stereo not drawn) | 8.48% (active)
13 | CC(NC(N)=S)c1ccccc1 (stereo not drawn) | 129%
14 | C[C@]12CCC(=O)C=C1CC[C@H]1[C@@H]3C[C@@H](O)[C@](O)(C(=O)CO)[C@@]3(C)C[C@H](O)[C@@]12F | 97.1%
15 | O=C(Nc1ccc2c(c1)C(=O)c1ccccc1-2)c1ccccc1 | 101%
16 | COC(=O)C1=CCC(n2cnc3c(N)ncnc32)O1 (stereo not drawn) | 98.8%
17 | CCN(Cc1cccc(S(=O)(=O)[O-])c1)c1ccc(C(=C2C=CC(=[N+](CC)Cc3cccc(S(=O)(=O)O)c3)C=C2)c2ccccc2S(=O)(=O)O)cc1 | 95.3%
18 | CC(NC(=O)Oc1cccc2ccccc12)c1ccccc1 (stereo not drawn) | 72%
19 | OC(c1cc(-c2cccc(Cl)c2)nc2ccccc12)C1CCCCN1 (stereo not drawn) | -8.29% (active)
20 | O=C(Nc1ccccc1OC(=O)c1ccccc1)c1ccccc1 | 27.1%

Row | SMILES | growth
21 | Cc1ccccc1NC(=O)NC(CC(N)=O)c1ccc2c(c1)nc(-c1cccc(Oc3ccc(C(C)(C)C)cc3)c1)n2CCCN1CCCCC1C (stereo not drawn) | 1.56% (active)
22 | O=C(C(=O)c1cc(Br)ccc1O)c1cc(Br)ccc1O | 53.2%
23 | Fc1ccccc1C1c2ccccc2-c2nccn21 (stereo not drawn) | 96.9%
24 | COc1cc(/C=C\C(C)=N\Nc2ccccc2)ccc1O | 30.7%
25 | COc1cc(/C=N/NC(=O)c2ccc(C(F)(F)F)nc2Nc2ccc(Cl)cc2C)ccc1O | 12.6%
26 | O=Cc1ccccc1C(=O)O | 104%
27 | COc1cc(NC(=O)NCc2ccco2)ccc1-c1ccc(NC(=O)NCc2ccco2)cc1OC | 61.3%
28 | COc1cccc(/C=N/Nc2nc3ccccc3s2)c1OC | 77%
29 | O=C(N/N=C/c1ccc(Cl)cc1Cl)c1ccccc1Nc1cccc(C(F)(F)F)c1 | 32.4%
30 | COc1ccc(NS(=O)(=O)N2CCCCC2)cc1 | 89.6%
31 | O=c1c2ccccc2c2nccn2c2cc(Cl)ccc12 | 34%
32 | COc1ccc(-c2ccc(O)c(C(=O)/C=C/c3cc(OC)c(OC)c(OC)c3)c2)cc1 | 24.2%
33 | Cn1cnc([N+](=O)[O-])c1Sc1nc(N)nc2nc[nH]c12 | 13.5%
34 | Cc1cc(=O)oc2cc(OCCn3c(C)nn(-c4ccc(Cl)cc4)c3=O)ccc12 | 13.4%
35 | O=C1C=CC(=O)N1c1ccccn1 | 105%
36 | CCN(CC)c1ccc(N=C2C=CC(=O)C=C2NC(C)=O)cc1 | 87.6%
37 | CC1CN(C2CCCCC2)C(=O)NC1=O (stereo not drawn) | 106%
38 | COc1ccc2cc(C3=CC(=O)CCC3)ccc2c1 | 90.9%
39 | COc1ccc(Cl)cc1Nc1nc(C(F)(F)F)ccc1C(=O)N/N=C/c1c(Cl)cccc1Cl | 13.8%

test system: MOLT-4 leukemia; assay: as above; conditions: 10 µM unless noted

Row | SMILES | growth
40 | COc1ccc2c(c1)CC[C@@H]1[C@@H]2CC[C@]2(C)[C@@H](O)C(=O)C[C@@H]12 | 90.8%
41 | C[C@@H]1CN(c2nc3c(cc2F)c(=O)c(C(=O)O)cn3C(C)(C)C)C[C@H](C)N1 | 101%
42 | NS(=O)(=O)c1ccc(-n2ncc3c(NC4CCCCC4)ncnc32)cc1 | 72.6%
43 | CCOC(=O)C1=CCC(n2cc(C)c(=O)[nH]c2=O)O1 (stereo not drawn) | 94.7%
44 | O=CNc1ccc2c(c1)Cc1cc([N+](=O)[O-])ccc1-2 | 29.7%
45 | CC(=O)[C@H]1CC[C@H]2[C@@H]3C[C@H](C)C4=CC(=O)CC[C@]4(C)[C@H]3C(=O)C[C@]12C | 92.3%
46 | Cc1ccc2nc(SCC(=O)Nc3ccc(-c4nc5ccccc5s4)c(Cl)c3)[nH]c2c1 | 99.8%
47 | Cc1ccc(C(=O)Cc2ccccc2)c(O)c1 | 92.3%
48 | ICCC(c1ccccc1)(c1ccccc1)c1ccccc1 | 39.4%
49 | c1ccc(CN=C(NCc2ccccc2)NCc2ccccc2)cc1 | 70.7%
50 | Oc1ccc(/C=N/Nc2nc3ccccc3s2)c(O)c1 | 18.8%
51 | O=C(CC(C(=O)c1ccccc1)N1CCN(Cc2ccccc2)CC1)c1ccccc1 (stereo not drawn) | 49.5%
52 | CC(NC(N)=S)c1ccccc1 (stereo not drawn) | 98.8%
53 | C[C@]12CCC(=O)C=C1CC[C@H]1[C@@H]3C[C@@H](O)[C@](O)(C(=O)CO)[C@@]3(C)C[C@H](O)[C@@]12F | 84.1%
54 | O=C(Nc1ccc2c(c1)C(=O)c1ccccc1-2)c1ccccc1 | 97.7%
55 | COC(=O)C1=CCC(n2cnc3c(N)ncnc32)O1 (stereo not drawn) | 91.3%
56 | CCN(Cc1cccc(S(=O)(=O)[O-])c1)c1ccc(C(=C2C=CC(=[N+](CC)Cc3cccc(S(=O)(=O)O)c3)C=C2)c2ccccc2S(=O)(=O)O)cc1 | 96.5%
57 | CC(NC(=O)Oc1cccc2ccccc12)c1ccccc1 (stereo not drawn) | 68.9%
58 | OC(c1cc(-c2cccc(Cl)c2)nc2ccccc12)C1CCCCN1 (stereo not drawn) | -30.6% (active)
59 | O=C(Nc1ccccc1OC(=O)c1ccccc1)c1ccccc1 | 26.2%

Row | SMILES | growth
60 | Cc1ccccc1NC(=O)NC(CC(N)=O)c1ccc2c(c1)nc(-c1cccc(Oc3ccc(C(C)(C)C)cc3)c1)n2CCCN1CCCCC1C (stereo not drawn) | -10.6% (active)
61 | O=C(C(=O)c1cc(Br)ccc1O)c1cc(Br)ccc1O | 37.6%
62 | Fc1ccccc1C1c2ccccc2-c2nccn21 (stereo not drawn) | 87.4%
63 | COc1cc(/C=C\C(C)=N\Nc2ccccc2)ccc1O | 70.9%
64 | COc1cc(/C=N/NC(=O)c2ccc(C(F)(F)F)nc2Nc2ccc(Cl)cc2C)ccc1O | -23.6% (active)
65 | O=Cc1ccccc1C(=O)O | 98.6%
66 | COc1cc(NC(=O)NCc2ccco2)ccc1-c1ccc(NC(=O)NCc2ccco2)cc1OC | 62.5%
67 | COc1cccc(/C=N/Nc2nc3ccccc3s2)c1OC | 74.4%
68 | O=C(N/N=C/c1ccc(Cl)cc1Cl)c1ccccc1Nc1cccc(C(F)(F)F)c1 | 55.8%
69 | COc1ccc(NS(=O)(=O)N2CCCCC2)cc1 | 99.8%
70 | O=c1c2ccccc2c2nccn2c2cc(Cl)ccc12 | -54.9% (active)
71 | COc1ccc(-c2ccc(O)c(C(=O)/C=C/c3cc(OC)c(OC)c(OC)c3)c2)cc1 | 34.3%
72 | Cn1cnc([N+](=O)[O-])c1Sc1nc(N)nc2nc[nH]c12 | 11.3%
73 | Cc1cc(=O)oc2cc(OCCn3c(C)nn(-c4ccc(Cl)cc4)c3=O)ccc12 | 37.6%
74 | O=C1C=CC(=O)N1c1ccccn1 | 66.6%
75 | CCN(CC)c1ccc(N=C2C=CC(=O)C=C2NC(C)=O)cc1 | 99.5%
76 | CC1CN(C2CCCCC2)C(=O)NC1=O (stereo not drawn) | 85%
77 | COc1ccc2cc(C3=CC(=O)CCC3)ccc2c1 | 92.9%
78 | COc1ccc(Cl)cc1Nc1nc(C(F)(F)F)ccc1C(=O)N/N=C/c1c(Cl)cccc1Cl | 14.4%
